Screens from PubChem.
The list is not random: actives were taken first. Their share in the collection is about 1.2%.
PrP 5UTR inh = inhibition of PrP 5' UTR reporter expression; cell-based PrP 5' UTR mRNA reporter, plate reader; inhibition, % (test concentration not listed); 0.35% of 340,000 active; in the data active means inhibition above about 52%; further: 0 = median of the neutral control wells
TcdB inh = TcdB glycohydrolase inhibitors, primary screen, biochemical, single point, plate reader; 0.24% of 350,000 active; AID 652162, 2013; Toxin B (Clostridioides difficile), P18177; inhibition, % at 9.99 µM; TcdB glycohydrolase enzymatic assay; in the data active means inhibition above about 10%
FadD28 FP inh = inhibitors of FadD28 bisubstrate probe binding, primary screen, biochemical, fluorescence polarization, single point; inhibition, % at 12.5 µM; 0.22% of 360,000 active; AID 588549, 2011; in the data active means inhibition above about 8.5%, passing the limit was not always enough
PfHsp40 yeast = rescue of yeast from PfHsp40 toxicity, primary screen, S. cerevisiae, ATP luminescence; growth rescue, % at 12.5 µM; 0.68% of 340,000 active; S. cerevisiae expressing PfHsp40, growth rescue; in the data active means growth rescue above about 28%, passing the limit was not always enough;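 further: yeast W303a lacking pdr1 and pdr3 grown in galactose medium; growth measured after three days at 30 °C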
Mtb BioA inh = M. tuberculosis BioA enzyme inhibitors, primary screen, biochemical, plate reader, single point, HTS; 7,8-diaminopelargonic acid synthase BioA (Mycobacterium tuberculosis); purified M. tuberculosis BioA enzyme; inhibition, % at 9.99 µM; 0.096% of 360,000 active; AID 602481, 2012; in the data active means inhibition above about 40%
Yp Topo-I inh = Yersinia pestis topoisomerase I inhibitors, primary screen, biochemical, cleavage product accumulation, plate reader, single point; Y. pestis Topo-I cleavage product accumulation; activity, % at 10 µM; 0.064% of 360,000 active; AID 504884, 2011; in the data active means activity above about 50%, passing the limit was not always enough
* hit, by the source's call; i = inactive; x = no result given.

SMILES	PrP 5UTR inh	TcdB inh	FadD28 FP inh	PfHsp40 yeast	Mtb BioA inh	Yp Topo-I inh
COCc1cc(C)nc(SCc2ccc(Cl)cc2)c1C#N	-20	-1	x	2	6	30
CC(C)N1CC2=C(OC(N)=C(C#N)C2c2cccnc2)/C(=C/c2cccnc2)C1 (stereo not given)	-13	x	-1	0	43*	5
Clc1ccc(-c2n[nH]c3c2CCC3)cc1Cl	-11	x	-3	241*	-1	22
N=C(N)c1ccc(/C=C/c2ccc(C(=N)N)cc2O)cc1	-11	1	-5	137*	x	-34
Cc1ccccc1NC(=S)N/N=C/C(C)c1ccccc1 (stereo not given)	-7	3	-2	-1	-1	6
CNC(=O)C[C@@H]1CC[C@H]2[C@@H](COC[C@H](O)CN2C(=O)Nc2cccc(OC)c2)O1	x	-1	x	x	1	x
COc1ccc(NC(=O)N(C)C[C@@H]2Oc3ccc(N(C)C)cc3CC(=O)N([C@@H](C)CO)C[C@H]2C)cc1	x	-20	x	x	0	x
CCOc1ccccc1-n1c(C)nc2cc(C(=O)O)ccc21	-4	20*	1	-2	x	12
CCCn1c(SCC(=O)N2CCN(c3ccccc3)CC2)nc2ccccc2c1=O	-5	x	1	1	1	17
CC(NC(=O)COC(=O)/C=C/c1cccc(F)c1)c1ccccc1 (stereo not given)	-14	0	-1	-1	0	13
COc1ccc(C2C(C(C)=O)=C(C)N=c3s/c(=C\c4cc(C)n(C)c4C)c(=O)n32)c(OC)c1 (stereo not given)	5	x	12*	-1	-3	-2
COc1cc(C)c(C(=O)Oc2cc(C)c(C(=O)O)c(O)c2)c(O)c1	-14	-1	-4	0	0	-6
Cc1ccc(C(C)(C)C)cc1S(=O)(=O)Nc1ncnc2sccc12	-14	-3	2	251*	x	5
CN(C)CC(=O)Nc1ccc2c(c1)[C@@H]1C[C@@H](CC(=O)NCc3ccccc3)O[C@@H](CO)[C@@H]1O2	x	-2	x	x	1	x
CCCNC(=O)C[C@@H]1CC[C@@H]2[C@H](COC[C@@H](O)CN2C(=O)CC)O1	x	1	x	x	-2	x
COc1cc(C=NNC(=O)c2ccccc2-n2cccc2)ccc1O	1	13*	-3	0	-1	-7
COc1ccc(S(=O)(=O)Nc2ccc3c(c2)C(=O)N([C@@H](C)CO)C[C@@H](C)[C@H](CN(C)Cc2ccncc2)O3)cc1	x	-1	x	x	-5	x
O=C(c1ccccc1)c1c2c(cc3sc4ccccc4[n+]13)-c1cccc3cccc-2c13	3	x	4	119*	0	-42
COc1ccc(C2/C(=C(/O)c3ccccc3)C(=O)C(=O)N2CCN2CCOCC2)c(OC)c1 (stereo not given)	-19	x	-5	-1	-1	2
COc1ccc(-c2nsc3c(N4CCN(S(=O)(=O)c5ccccc5F)CC4)ncnc23)cc1	-17	x	-3	1	1	1
CO[C@H]1CN(C)C(=O)c2cc(NC(=O)NC(C)C)ccc2OC[C@@H](C)NC[C@H]1C	x	x	x	x	-1	x
CCCNC(=O)N(C)C[C@@H]1Oc2cc(C#CCC(C)C)ccc2S(=O)(=O)N([C@@H](C)CO)C[C@H]1C	x	0	x	x	0	x
C[C@H]1CN([C@@H](C)CO)C(=O)c2cc(NC(=O)C3CC3)ccc2O[C@H]1CN(C)S(=O)(=O)c1ccc(F)cc1	x	-1	x	x	5	x
O=c1[nH][nH]c2c(N=Cc3ccccc3O)ccc(F)c12	-18	-1	16*	-1	1	-24
CCNC(=O)CN(c1ccc(Oc2ccccc2)cc1)S(=O)(=O)c1ccccc1	0	0	-2	60*	0	44
SMILES	PrP 5UTR inh	TcdB inh	FadD28 FP inh	PfHsp40 yeast	Mtb BioA inh	Yp Topo-I inh
Cc1ccc(S(=O)(=O)Oc2ccccc2/C=C2/SC(=O)NC2=O)cc1	-29	10*	-5	0	x	6
O=C1CCCc2c1ccc1ccccc21	-19	1	-4	29*	-1	4
COc1cc(-c2n[nH]c(=S)n2/N=C/c2cccn2C)cc(OC)c1OC	-27	11*	-3	3	x	3
CN1C(=O)c2cc(NC(=O)c3cccc(F)c3)ccc2OC[C@H]2O[C@H](CC(=O)NCC3CCCCC3)CC[C@@H]21	x	11*	x	x	1	x
O=c1cc2c(=O)oc3cc(O)c(O)oc3c2c(O)c1O	-4	-5	11*	19	1	-5
CCCCn1c(=O)[nH]c(=O)c2c1nc(-c1ccsc1)n2Cc1ccccc1	-17	x	-1	0	-1	59*
COc1ccc(NC(=O)Nc2nc(C)cc(C)n2)c(OC)c1	-8	11*	-1	2	-1	-4
COc1ccc2cc3c(N)nn(C(=O)c4ccc(F)cc4)c3nc2c1	15	2	-2	0	x	-6
O=C1NC(=S)S/C1=C\C=C\c1ccc([N+](=O)[O-])o1	-7	0	14*	0	2	-22
Cc1nn(C(C)(C)C)c(OC(=O)c2cccs2)c1S(=O)(=O)c1ccccc1	-9	x	-1	67*	0	9
COCC#Cc1ccc2c(c1)O[C@H](CN(C)Cc1cccnc1)[C@H](C)CN([C@@H](C)CO)S2(=O)=O	x	0	x	x	0	x
COc1cccc(NC(=O)N[C@H]2CC[C@@H](CC(=O)NCc3ccncn3)O[C@H]2CO)c1	x	0	x	x	3	x
O=C(COC(=O)c1ccccc1C(=O)c1ccccc1)Nc1ccc(SC(F)F)cc1	-12	x	-1	94*	x	30
C[n+]1c2cc(N)ccc2cc2ccc(N)cc21	-25	-2	1	228*	i	-18
CCCNC(=O)[C@@H]1[C@@H](CO)[C@@H]2Cn3c(cccc3=O)[C@@H]2N1Cc1ccccc1Cl	x	-1	x	x	-2	x
COC(=O)Cc1cc(=O)n(-c2ccccc2)[nH]1	-11	-2	1	51*	x	4
COc1ccc(NC(=O)N(C)C[C@@H]2Oc3ccc(NC(=O)CCN4CCOCC4)cc3CC(=O)N([C@@H](C)CO)C[C@H]2C)cc1	x	0	x	x	2	x
Oc1c(Cl)cc(Cl)cc1CN1CCN(Cc2ccccc2)CC1	-20	2	-2	0	0	0
COc1ccccc1CNC(=O)C[C@H]1C[C@@H]2c3cc(NC(=O)C4CCOCC4)ccc3O[C@@H]2[C@H](CO)O1	x	-1	x	x	-1	x
CSc1ccccc1OCc1cc(C(=O)N2CCN(C)C(c3ccccc3)C2)no1 (stereo not given)	-13	2	-1	78*	-3	34
